Active and inactive are the calls of the source. How the source made its calls: active means hit-call score of the fitted dose curve at least 0.9, where 1 is the maximum; inactive means score below 0.9.
Each compound was assayed against Nuclear respiratory factor 1 (Homo sapiens) (UniProt Q16656) (assay: ATG_NRF1_CIS: Attagene CIS-FACTORIAL HepG2 Assay for human Nuclear Respiratory Factor 1 (NRF1) Orphan Gene (AID 2282987)). Conditions: HepG2 NRF1 cis-element reporter, Attagene multiplex; actives raise or lower the signal.
Protocol: ATG_CIS is a cell-based, multiplexed-readout assay that uses HepG2, a human liver cell line, with measurements taken at 24 hours after chemical dosing in a 24-well plate.ATG_NRF1_CIS is one of 52 assay component(s) measured or calculated from the ATG_CIS assay. It is designed to make measurements of mRNA induction, a form of inducible reporter, as detected with fluorescence intensity signals by Reverse transcription polymerase chain reaction (RT-PCR) and Capillary electrophoresis technology.Data from the assay component ATG_NRF1_CIS was analyzed into 1 assay endpoint. This assay endpoint, ATG_NRF1_CIS, was analyzed with bidirectional fitting relative to DMSO as the negative control and baseline of activity. Using a type of inducible reporter, measures of mRNA for gain or loss-of-signal activity can be used to understand the reporter gene at the transcription factor-level as they relate to the gene NRF1. Furthermore, this assay endpoint can be referred to as a primary readout, because this assay has produced multiple assay endpoints where this one serves a reporter gene function. To generalize the intended target to other relatable targets, this assay endpoint is annotated to the dna binding intended target family, where the subfamily is nuclear respiratory factors.
Human liver HepG2 cells are transiently transfected with multiple reporter transcription units (MRTUs) in 6-well plates using FuGene 6 reagent (Roche; 3 ml FuGene/1 mg DNA). The MRTU constructs are regulated by a cis-regulating element (promoter). […] A major difference between the CIS and TRANS system is that in CIS activities of endogenous TFs are measured, whereas the TRANS assay evaluates changes in activities of exogenous, chimeric NR-Gal4 proteins. […] At the end of 24 hour incubation, total RNA was isolated using TriZol reagent (Invitrogen). The isolated RNA is then reverse-transcribed using oligo(dT) primer and Mo-MLV reverse transcriptase (Invitrogen) with DNAse I (Ambion) treatment for 30 min. The one-tenth of the produced cDNA was amplified by PCR using Taq DNA polymerase (Invitrogen) and two reporter sequence-specific primers. The PCR products were fluorescently labeled by primer extension with 6-arboxyfluorescein (6-FAM) 5'-labeled reporter sequence-specific primer (2 min at 95 C, 20 s at 68 C and 10 min at 72 C) and these products were digested with 5U of HpaI (New England Biolabs) for 2h at 37 C. The fragments were purified using Qiaquick PCR columns (Qiagen), analyzed on an ABI 3130xL genetic analyzer (Applied Biosystems) with peak positions identified by using a set of X-rhodamine (ROX)-labeled MapMarker1000 molecular weight standards (BioVentures). The raw capillary electrophoresis data was processed using Attagraph software (Attagene).

Nuclear respiratory factor 1 (Homo sapiens), sequence (Q16656 whole entry, looked up): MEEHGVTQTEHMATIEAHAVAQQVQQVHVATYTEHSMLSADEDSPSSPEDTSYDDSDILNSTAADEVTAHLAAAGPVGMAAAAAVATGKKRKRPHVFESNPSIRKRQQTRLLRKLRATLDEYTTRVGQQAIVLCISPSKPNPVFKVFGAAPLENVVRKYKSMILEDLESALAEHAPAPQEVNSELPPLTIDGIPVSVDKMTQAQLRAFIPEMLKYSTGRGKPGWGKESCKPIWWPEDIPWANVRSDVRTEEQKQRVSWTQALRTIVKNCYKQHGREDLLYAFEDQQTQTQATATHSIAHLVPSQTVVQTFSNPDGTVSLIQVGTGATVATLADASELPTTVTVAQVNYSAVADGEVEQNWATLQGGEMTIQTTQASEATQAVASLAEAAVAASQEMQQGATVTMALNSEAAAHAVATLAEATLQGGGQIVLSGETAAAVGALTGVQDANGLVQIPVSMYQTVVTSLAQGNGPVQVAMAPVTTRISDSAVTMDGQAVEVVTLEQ

Question: With `CC(C)OC(=O)COc1ccc(Cl)cc1Cl` as the compound, how does the outcome read?
Answer: The outcome was “inactive”.

Question: `CCCCCCCCCc1ccc(OCCO)cc1` was tested. Which outcome did it give?
Answer: Its outcome is “inactive”.

Question: `CCC/C=C/CO` was tested. Which outcome did it give?
Answer: Its outcome is “inactive”.

Question: How did the outcome turn out when `Cc1ccc(O)cn1` was run?
Answer: Its outcome is “inactive”.

Question: Which outcome does the source give for `OCCCc1cccnc1` here?
Answer: Its outcome is “inactive”.

Question: For `CC(C)(C)c1cc(Cc2cc(C(C)(C)C)c(O)c(C(C)(C)C)c2)cc(C(C)(C)C)c1O`, which outcome is on record?
Answer: Its outcome is “inactive”.

Question: With `CN(C)C(C)(C)CO` as the compound, how does the outcome read?
Answer: The outcome was “inactive”.

Question: Which outcome does the source give for `CC(C)OC=O` here?
Answer: The outcome was “inactive”.

Question: For `O=C1C=CC(=O)N1c1ccc(Cc2ccc(N3C(=O)C=CC3=O)cc2)cc1`, which AC50 is on record?
Answer: The AC50 was 60.1 µM (active).

Question: How did the outcome turn out when `CC1=CCC(=O)O1` was run?
Answer: The outcome was “inactive”.

Question: For `C=CC(=O)OCC(F)(F)C(F)(F)C(F)(F)COC(=O)C=C`, which outcome is on record?
Answer: Its outcome is “inactive”.

Question: How did the outcome turn out when `O=C(Cl)C(F)(F)C(F)(F)C(F)(F)C(F)(F)C(F)(F)C(F)(F)F` was run?
Answer: The outcome was “inactive”.

Question: With `Cc1cc(O)c(C(C)(C)C)cc1C(C)(C)C` as the compound, how does the outcome read?
Answer: The outcome was “inactive”.

Question: With `CC(C)CCCC(C)CCO` (stereo not given) as the compound, how does the outcome read?
Answer: Its outcome is “inactive”.

Question: `NC(=O)C(F)(F)C(F)(F)C(F)(F)C(F)(F)C(F)(F)C(F)(F)C(F)(F)F` was tested. Which outcome did it give?
Answer: Its outcome is “inactive”.

Question: For `c1ccc(C[P+](c2ccccc2)(c2ccccc2)c2ccccc2)cc1`, which outcome is on record?
Answer: The outcome was “inactive”.

Question: How did the outcome turn out when `CNS(=O)(=O)C(F)(F)C(F)(F)C(F)(F)C(F)(F)C(F)(F)C(F)(F)C(F)(F)C(F)(F)F` was run?
Answer: The outcome was “inactive”.

Question: How did the outcome turn out when `COc1ccccc1C=O` was run?
Answer: Its outcome is “inactive”.

Question: How did the outcome turn out when `CC(C)(C)C(=O)C1C(=O)c2ccccc2C1=O` was run?
Answer: The outcome was “inactive”.

Question: Which outcome does the source give for `O=C(O)CCC(F)(F)C(F)(F)C(F)(F)C(F)(F)C(F)(F)C(F)(F)C(F)(F)F` here?
Answer: Its outcome is “inactive”.

Question: With `Nc1c(Br)cc([N+](=O)[O-])cc1Br` as the compound, how does the outcome read?
Answer: Its outcome is “inactive”.

Question: `C[C@]12CC[C@H]3C(=CCc4cc(O)ccc43)[C@@H]1CCC2=O` was tested. Which outcome did it give?
Answer: Its outcome is “inactive”.

Question: `C#CC(O)CCC` (stereo not given) was tested. Which outcome did it give?
Answer: Its outcome is “inactive”.

Question: `OC(O)C(F)(F)C(F)(F)F` was tested. Which outcome did it give?
Answer: Its outcome is “inactive”.

Question: For `N#Cc1ccccc1O`, which outcome is on record?
Answer: Its outcome is “inactive”.

Question: Which outcome does the source give for `CCOCN(C(=O)CS(=O)(=O)O)c1c(C)cccc1CC` here?
Answer: Its outcome is “inactive”.

Question: For `CCOC(OCC)OCC`, which outcome is on record?
Answer: The outcome was “inactive”.

Question: For `CC1=CC2C3C=CC(C3)C2C1C` (stereo not given), which outcome is on record?
Answer: The outcome was “inactive”.

Question: With `CC(C)Nc1ccc(NC(C)C)c2c1C(=O)c1ccccc1C2=O` as the compound, how does the outcome read?
Answer: Its outcome is “inactive”.

Question: Which outcome does the source give for `COC(=O)c1ccc(C=O)cc1` here?
Answer: Its outcome is “inactive”.

Question: For `CCCC(=O)OCC(COC(=O)CCC)OC(=O)CCC`, which outcome is on record?
Answer: The outcome was “inactive”.

Question: With `CCc1cccc(C)c1N(C(=O)C(=O)O)C(C)COC` (stereo not given) as the compound, how does the outcome read?
Answer: The outcome was “inactive”.

Question: `CCCCCCCCCCCC(=O)Cl` was tested. Which outcome did it give?
Answer: Its outcome is “inactive”.

Question: With `C=CCOC(=O)CC(C)C` as the compound, how does the outcome read?
Answer: The outcome was “inactive”.

Question: `Cc1ccc(O)c(-n2nc3ccccc3n2)c1` was tested. Which outcome did it give?
Answer: The outcome was “inactive”.

Question: For `CSc1ccc(Cl)cc1`, which outcome is on record?
Answer: Its outcome is “inactive”.

Question: For `F[Si-2](F)(F)(F)(F)F`, which outcome is on record?
Answer: Its outcome is “inactive”.

Question: For `OCCCC(F)(F)C(F)(F)C(F)(F)C(F)(F)C(F)(F)C(F)(F)C(F)(F)C(F)(F)F`, which outcome is on record?
Answer: Its outcome is “inactive”.

Question: How did the outcome turn out when `Nc1cc([N+](=O)[O-])cc(Cl)c1O` was run?
Answer: Its outcome is “inactive”.

Question: For `CC1=CCC2C(=O)OC(=O)C2C1` (stereo not given), which outcome is on record?
Answer: Its outcome is “inactive”.

Source: PubChem BioAssay (EPA / NIEHS)
